Measured values as given in PubChem BioAssay (NCI).
Compounds without any hit were thinned out: in the full panel of roughly 83,000, 20% have a hit.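 Cells were grown in 96-well plates and exposed to the test compound at a single concentration for 48 hours; results are reported as percent growth, with values below 10 considered active.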 Active and inactive are the calls of the source.

Test system: OVCAR-4 ovarian
Assay: NCI-60 one-dose screen, 48 h (100 = growth as untreated, 0 = no growth, -100 = all killed)
Conditions: 10 µM unless noted
Experimental: Growth inhibition of the OVCAR-4 human tumor cell line is measured as a screen for anti-cancer activity. Cells are grown in 96 well plates and exposed to the test compound for 48 hours. Compounds are tested at a single concentration, which is 10^-5 M for most compounds. The reported endpoint is percent growth (GI% or GIPRCNT), where numbers from 0 - 100% represent growth inhibition, and numbers from -100% - 0 represent cell death. For example, a value of 40 represents 60% growth inhibition. A value of 0 means no net growth occurred over the course of the experiment. A value of -40 indicates 40% of cells at the beginning of the experiment died by the end of the experiment. A value of -100 means all cells are dead at the end of the experiment.
NCI-60 Human Tumor Cell Lines Screen was performed using the standard one-dose NCI protocol, which is described in more detail at https://dtp.cancer.gov/discovery_development/nci-60/default.htm.
Compounds with GIPRCNT values below 10 were considered active. Activity score was based on GIPRCNT using the following formula: […]
Score is 0 for GIPRCNT values of 100 or above, 50 for GIPRCNT values of 0, and 100 for GIPRCNT values of -100.

| Compound | growth |
| --- | --- |
| Cn1cc(CNc2nc3ccc(OC/C(=C/F)CN)cc3o2)ccc1=O | 106% (inactive) |
| C=CCN(C)S(=O)(=O)/N=C1\NC(=O)NC1=C(Cl)Cl | 89.1% (inactive) |
| O=C(CN1CCN(c2cc(=O)[nH]c3ccc(F)cc23)CC1)Nc1ccc(Cl)cc1 | 29.7% (inactive) |
| C#C[C@]1(O)CC[C@H]2[C@@H]3CC=C4c5sc(-c6ccc7c(c6)OCO7)nc5CC[C@]4(C)[C@H]3CC[C@@]21C | 34.9% (inactive) |
| NC(N)=Nc1ccc(Oc2cccc(NC(N)=Nc3ccc(Br)c(C(F)(F)F)c3)c2)cc1 | 58.9% (inactive) |
| N/C(=N\C(N)=N\c1nc2ccccc2s1)c1ccc(C(F)(F)F)cc1 | 94.6% (inactive) |
| O=S(=O)(NCCNc1nccc(-n2cnc3ccccc32)n1)c1ccc(Br)cc1 | 82.2% (inactive) |
| Cc1cc(-c2ccc(Cl)cc2)n(Cc2nnc(SCC(=O)Nc3ccc(S(N)(=O)=O)cc3)n2C2CCCCC2)n1 | 109% (inactive) |
| CCn1c(SCC(=O)Nc2cccc(C(=O)/C=C/c3cc(OC)c(OC)c(OC)c3)c2)nc2ccccc2c1=O | 39.9% (inactive) |
| COc1cc(/C=N/NC(=O)c2cn(C3CC3)c3c(OC)c(N4CC5CCCNC5C4)c(F)cc3c2=O)ccc1O (stereo not given) | -52.8% (active) |
| CC(=O)O[C@@H]1C(=O)N(c2cnccn2)[C@H]1c1ccccc1[N+](=O)[O-] | 66.6% (inactive) |
| Nc1ncc(-c2ccc3ncnc(N4CCc5cc(F)c(Cl)cc54)c3c2)cn1 | 31.7% (inactive) |
| CC(C)(C)c1ccc(CC(=O)Nc2sc3c(c2C(N)=O)CCC(=O)C3)cc1 | -32.2% (active) |
| O=S(=O)(Nc1ccc2c(c1)OCO2)c1ccc(-c2cnc(C3CC3)o2)cc1 | 36.3% (inactive) |
| Cc1ccc2c(c1)C13C(=C2Br)CCCN1C(=O)c1ccccc13 (stereo not given) | 91.8% (inactive) |
| CCOc1ccccc1NC1=C(Cl)C(=O)c2nc(C)ccc2C1=O | -92% (active) |
| CCc1nn2c(C)cc(C)nc2c1Cc1ccc(/C=C/CN2CCN(CCOCCOCCN3CCN(C/C=C/c4ccc(Cc5c(CC)nn6c(C)cc(C)nc56)cc4)CC3)CC2)cc1 | 25.9% (inactive) |
| C=CCn1c(SCC(=O)Nc2ccc(C(=O)/C=C/c3ccc(Br)cc3)cc2)nnc1-c1c[nH]c2ccccc12 | 74.7% (inactive) |
| O=C(NNc1nc2cc(F)cc(F)c2n2cccc12)c1cnccn1 | 16.2% (inactive) |
| Cc1ccc(NC(=O)c2ccc(CN3CCN(C)CC3)cc2)cc1Oc1ccc(-c2[nH]nc3ncnc(N)c23)cc1 | 99.1% (inactive) |

| Compound | growth |
| --- | --- |
| CC[C@H](CO)Nc1ccc2ncc(C#Cc3cncc(C(=O)Nc4ccc(CN5CCN(C)CC5)c(C(F)(F)F)c4)c3)n2n1 | -47.7% (active) |
| COc1ccccc1NC1=C(Cl)C(=O)c2nc(C)ccc2C1=O | -98.2% (active) |
| COc1cc(-c2ccc3ncnc(NCc4ccccc4)c3c2)cnc1OC | 65.3% (inactive) |
| NC(=O)c1cccc(-n2ccc3cc(NC(=O)Nc4ccc(N5CCOCC5)c(C(F)(F)F)c4)ccc32)n1 | 3.71% (active) |
| Cc1ccc(-c2nn(-c3ccccc3)cc2/C=C/C(=O)c2ccc(NC(=O)CCCCCCC(=O)NO)cc2)cc1 | 79.8% (inactive) |
| Cn1cc(-c2nc(N)nnc2-c2c[nH]c3ccccc23)c2cc(Br)ccc21 | 74.1% (inactive) |
| COc1ccc(NCc2cn(-c3ccc(C(=O)O)cc3)nc2-c2cc(C(F)(F)F)cc(C(F)(F)F)c2)cc1 | 100% (inactive) |
| O=C(Nc1cccc(Cl)c1)Nc1nc2ccc([N+](=O)[O-])cc2o1 | -3.53% (active) |
| NC(N)=Nc1ccc(Oc2cccc(NC(N)=Nc3ccc(Cl)c(C(F)(F)F)c3)c2)cc1 | 62.4% (inactive) |
| CCO/C=N/C1=C(C#N)C(c2ccc(F)cc2)c2sc3c(C)cccc3c2O1 (stereo not given) | 51% (inactive) |
| CC1(C)[C@@H](O)CC[C@]2(C)[C@H]3CC[C@@H]4[C@H]5[C@H](C(=O)/C=C\c6ccncc6)CC[C@]5(O)CC[C@@]4(C)[C@]3(C)CC[C@@H]12 | 38.5% (inactive) |
| COc1ccc(-n2c(/C=C3\C(=O)Nc4ccccc43)ccc2CO)cc1 | 92.6% (inactive) |
| CCC(CC)N1C(=O)/C(=c2\sc3n(c2=O)NC2C(N=3)N(CC)C(=O)N2CC)c2ccccc21 (stereo not given) | 63.6% (inactive) |
| COc1ccc(-c2nc3cc(Cl)c(Cl)cc3n2CC(=O)N=Nc2c(O)[nH]c3ccc(OC)cc23)cc1 | 40.4% (inactive) |
| Cc1ccc(-n2cc(/C=C/C(=O)c3ccc(O)cc3)c(-c3ccc(S(C)(=O)=O)cc3)n2)cc1 | 98.7% (inactive) |
| Cc1ccc(C2=NN(C)C(=O)C3(CCCC3)C2)cc1 | 106% (inactive) |
| COc1ccc(-c2nn(-c3ccc(S(C)(=O)=O)cc3)cc2/C=N/O)cc1 | 113% (inactive) |
| Nc1nc(Nc2ccccc2SSc2ccccc2Nc2nc(N)nc(-c3cccc(Br)c3)n2)nc(-c2cccc(Br)c2)n1 | 73% (inactive) |
| CCCn1cnc2c(c1=N)C(c1ccc(Cl)cc1)c1sc3c(C)cccc3c1O2 (stereo not given) | 89.2% (inactive) |
| O=C(CCn1cc[n+](CC(=O)c2ccc(-c3ccccc3)cc2)c1)Nc1cccc2cccnc12 | 24.6% (inactive) |
